# Hits are enriched below; roughly 18% of the tested compounds scored in any of these assays.
# DT40 TDP1 CPT – DT40-hTDP1 cell growth loss with CPT. actives 12% (n = 420,000). AID 686979. chicken DT40 Tdp1-/-;hTDP1 cells + 20 nM CPT, ATP luminescence, 48 h. Potency, µM (titrated, usually from 46.2 µM), for the others: top-dose activity change, negative = growth inhibition, hits mostly inhibitors; also: potency is read from the fitted curve at half-maximal effect; nearly all actives have a fitted effect of over 55% in size
#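 Chicken DT40 Tdp1-/- cells complemented with human TDP1, 400 cells/well, exposed to compounds plus 20 nM camptothecin for at least 48 h at 37 C; viability read as ATP content by CellTiter-Glo luminescence.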
# RORgamma inh – blocks mouse ROR gamma transcriptional activity | actives 5.4% (n = 310,000) | AID 2551 | Potency, µM (series often up to 53.6 µM), without a hit: top-dose activity change, negative = inhibition, hits mostly inhibitors | Drosophila S2 Gal4-RORgamma UAS-luciferase reporter, 20 h | P51450; also: potency is read from the fitted curve at half-maximal effect; nearly all actives have a fitted effect of over 60% in size
# Target sequence (P51450 whole entry, looked up, the tested form may be a part): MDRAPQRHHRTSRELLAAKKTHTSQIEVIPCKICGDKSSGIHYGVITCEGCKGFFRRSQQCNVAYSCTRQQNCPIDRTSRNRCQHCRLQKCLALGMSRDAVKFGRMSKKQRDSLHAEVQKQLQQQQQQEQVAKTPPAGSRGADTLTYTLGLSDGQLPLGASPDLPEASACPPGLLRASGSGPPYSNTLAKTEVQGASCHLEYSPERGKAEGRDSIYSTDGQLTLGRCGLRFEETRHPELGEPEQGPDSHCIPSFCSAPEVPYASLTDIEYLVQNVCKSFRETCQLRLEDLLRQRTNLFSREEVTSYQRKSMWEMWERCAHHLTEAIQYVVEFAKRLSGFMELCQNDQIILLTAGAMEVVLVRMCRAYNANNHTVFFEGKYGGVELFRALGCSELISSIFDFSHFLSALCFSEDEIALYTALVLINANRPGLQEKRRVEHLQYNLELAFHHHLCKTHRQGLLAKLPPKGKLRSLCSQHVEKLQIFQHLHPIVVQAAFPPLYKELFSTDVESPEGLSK
#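 In this cell-based reporter format, copper sulfate (700 uM final) drives Gal4–ROR gamma fusion expression from a metallothionein promoter in Drosophila Schneider cells; compounds preincubated 1 hr, reporter read after 20 hr at ambient temperature.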
# IL1B secr inh – inhibitors of inflammasome signaling (IL-1 beta secretion). THP-1 LPS/ATP IL-1B secretion, AlphaLISA, 16 h; stronger effect = lower value. activity change, % at 57.5 µM. actives 4.7% (n = 360,000). AID 743279; in the data active = activity change below about -50%; inconclusive = mostly about -30% to -49%
#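 THP-1 cells pretreated 1 hr with compounds (up to 57.5 uM final), then stimulated with LPS (250 ng/mL final) plus ATP (1.25 mM final); secreted IL-1B measured by AlphaLISA after 16 hr, decreased signal indicating inhibition.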
# Gal4-VP16 FLuc – inhibits Gal4-VP16 luciferase reporter, ROR gamma counter-screen | Potency, µM (doses to about 53.6 µM), for inactives: at the top dose activity, negative = inhibition, actives largely listed as inhibitors | actives 3.5% (n = 310,000) | Drosophila S2 Gal4-VP16 UAS-luciferase, luminescence, 20 h | AID 2546;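 also: Gal4-VP16 expression switched on by copper sulfate through the metallothionein promoter; potency is read from the fitted curve at half-maximal effect; nearly all actives have a fitted effect of over 50% in size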
# DT40 TDP1 no CPT – qHTS for Inhibitors of human tyrosyl-DNA phosphodiesterase 1 (TDP1): qHTS in cells in absence of CPT | AID 686978, 2013 | Potency, µM (titrated, usually from 46.2 µM), without a hit: top-dose activity change, negative = growth inhibition, actives largely listed as inhibitors | actives 15% (n = 420,000) | DT40 Tdp1-/- hTDP1 cells, no CPT, ATP luminescence, 48 h; also: potency is read from the fitted curve at half-maximal effect; nearly all actives have a fitted effect of over 55% in size
#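 Chicken DT40 Tdp1-/- cells complemented with human TDP1, screened without camptothecin (DMSO vehicle only), 400 cells/well. Compounds pin-transferred, cells incubated at 37 °C for at least 48 hr. Growth read as ATP-dependent luminescence (CellTiter-Glo, 30 min at RT).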
# LDHA block – inhibitors of human lactate dehydrogenase A; purified LDHA, NADH/diaphorase-resazurin fluorescence; stronger effect = lower value; actives 0.15% (n = 480,000); P00338; AID 1347041; activity change, % (values are at about 110 or 230 µM); in the data active = activity change below about -30%; inconclusive = mostly about -25% to -30%;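 also: plate controls were DMSO wells for no effect and wells without enzyme for full effect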
#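 LDH5 2 nM; NADH 0.06 mM, pyruvate 0.2 mM; 200 mM Tris pH 7.4, EDTA, Tween-20; 5 min RT. Detection: diaphorase 0.133 mg/mL + resazurin 37 µM, fluorescence ex540/em590 at 0 and 20 min; normalized to enzyme-free and DMSO wells.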
# Numbers without * were called inactive; u = inconclusive; x = no result given; [ ] = dose if it differs, or a comment. Unless noted, calls follow the shape of the dose curve; as a rule, active = well fitted curve in the direction sought with a large enough effect; inconclusive = small, poorly fitted or top-dose-only effect, or another doubt; inactive = no such curve, though single readings can be large; an effect the other way counts as inactive or inconclusive. Unless noted, % is scaled to controls: 0 for no effect and ±100 for the full control effect.
SMILES,DT40 TDP1 CPT,RORgamma inh,IL1B secr inh,Gal4-VP16 FLuc,DT40 TDP1 no CPT,LDHA block
CC1c2cc3c(cc2CCN1C(=O)c1cccc(Cl)c1)OCCCO3 (configuration not stated),7.31µM*,-31.1%,19.5,0.2%,6.51µM*,1.1
Nc1ncnc2c1ncn2[C@@H]1O[C@H](CNCc2c(OCc3ccccc3F)ccc3ccccc23)[C@@H](O)[C@H]1O,u,x,-58.3*,x,u,-0.8
c1coc(CNc2ncnc3sc4c(c23)CCCCC4)c1,u,-18.4%,-2.8,7.1%,u,1.7
CC(C)(C)OC(=O)NC1CCCN(Cc2cccs2)C1 (configuration not stated),x,x,x,x,x,-5.4
Cc1ccc(-c2nc3scc(CCNS(=O)(=O)c4ccc(C)c(C)c4)n3n2)cc1,u,x,x,x,20.6µM*,-5.6
Cc1cccc(CNC(=O)c2ccc3nc(-c4ccccc4)c(-c4ccccc4)nc3c2)c1,20.6µM*,x,x,x,u,-7.1
O=C(Cc1n[nH]c(=O)c2ccccc12)Nc1ccccc1,x,x,x,x,x,2.6
C/C=C/c1ccc(OCc2cc(=O)n3cc(C)ccc3n2)c(OC)c1,u,u,25.0,-1.3%,18.4µM*,3.0
CN(C)/C=N/C(=S)Nc1ccccc1,3.1%,15.8µM*,20.6,15.7%[10 µM],-4.5%,-5.3
Cc1c(C)c2c(OCC(=O)NCC(O)c3ccccc3)cc3c(c2oc1=O)CCC(C)(C)O3 (configuration not stated),u,0.2%,-2.7,20.1%,u,-1.8
S=C(NCCc1c[nH]c2ccccc12)NC1CCCC1,32.6%,-5.5%,26.9,-8.6%,-5.7%,-0.9
O=C(OCc1c(-c2ccccc2)ncc2ccccc12)c1ccc(Br)cc1,-25.3%,x,18.1,x,13µM*,0.6
Cc1ccc(-c2c(C#N)c(N)n3c(nc4ccccc43)c2C#N)cc1,20.6µM*,u,-23.7,u,16.4µM*,-18.9
CC(C)NC(=S)NNC(=O)c1ccco1,x,x,x,x,x,-3.8
CC1(C)C/C(=N/O)C=CO1,x,x,x,x,x,12.9
CC1CN(C(=O)c2ccccc2NS(=O)(=O)c2ccc(Cl)cc2)CC(C)O1 (configuration not stated),-9.2%,x,9.2,x,-3.9%,-10.2
CCN(CC)CCn1c(O)c(N=O)c2ccccc21,-4.8%,-1.5%[10 µM],11.2,2.0%,-16.4%,-11.2
CCOc1ccccc1OCC(=O)NCc1ccco1,29.1µM*,-8.4%,-1.0,-1.3%,12.6µM*,10.3
Cc1cc(C)nc(-n2nc(C)cc2NC(=O)C(C)C)n1,1.3%,5.01µM*,2.0,25.4%,-1.4%,0.9
O=C(Oc1cccc(Nc2ncnc3ccccc23)c1)c1cccnc1,u,-0.3%,35.7,-7.1%,-10.4%,-1.6
O=C(CSc1nnc(Cc2ccccc2)o1)Nc1ccc(Br)c(Cl)c1,x,x,x,x,x,-2.5
CCCc1cc(=O)oc2c3c(cc(OCC(=O)NCc4ccncc4)c12)OC(C)(C)CC3,6.51µM*,u,u,1.1%,20.6µM*,2.6
COC(=O)c1ccc2nc(-c3ccc(F)cc3)c(Cc3cccc(Cl)c3)n2c1,u,x,30.3,x,18.4µM*,-2.9
Cc1ccc([N+](=O)[O-])c2c1C(N1CCCC1)C(C)(C)O2 (configuration not stated),u,-2.2%,-2.1,2.0%,u,1.2
O=C(/C=C/c1ccco1)NCC1COc2ccccc2O1 (configuration not stated),u,2.5%,7.8,11.2µM*,u,-0.5
SMILES,DT40 TDP1 CPT,RORgamma inh,IL1B secr inh,Gal4-VP16 FLuc,DT40 TDP1 no CPT,LDHA block
N#Cc1ccccc1S(=O)(=O)NCC(=O)O,x,x,x,x,x,8.1
CCOC(=O)c1c(NC(=O)CSc2nnnn2-c2ccccc2OCC)sc2c1CC(C)(C)NC2(C)C,u,x,-78.3*,x,14.6µM*,-1.8
Cc1ccc(C(=O)COC(=O)c2cc(-c3ccc(Cl)cc3)nc3ccccc23)cc1,10.3µM*,x,x,x,20.6µM*,-4.6
COc1ccc(Cc2nnc(NC(=O)c3c(-c4ccccc4)noc3C)s2)cc1,-7.3%,15.8µM*,35.2,u,-15.5%,-0.4
N#Cc1ccc(NCCc2cccc3cccnc23)nc1,x,x,x,x,x,-18.9
COc1ccccc1NC(=O)N(Cc1ccco1)Cc1cc2cc(C)cc(C)c2[nH]c1=O,20.6µM*,u,u,0.9%,14.6µM*,0.6
CC(C)CN(CC(C)C)S(=O)(=O)c1ccc(C(=O)Nc2sc3c(c2C(N)=O)CCN(C(C)C)C3)cc1,8.2µM*,x,x,x,9.2µM*,-1.2
Cc1ccc(S(=O)(=O)N2CCOCC2)cc1NC(=O)CSc1nc(C)c(C)n1C1CCCC1,x,x,x,x,x,7.0
Cc1c(C(=O)Nc2cccc(Cl)c2)sc2ncnc(N(C)c3ccccc3)c12,x,x,x,x,x,10.5
COc1ccc(Cl)cc1C(=O)CSc1nnnn1C1CCCCC1,u,-2.9%,-5.1,-1.6%,18.4µM*,-0.7
CC(C)OCCCNC(=O)CC1CCCC1,x,x,x,x,x,2.2
CCOC(=O)c1ccc(NC(=O)CSc2nc(CCSC)c(C)[nH]2)cc1,x,x,x,x,x,-0.1
Cc1ccc(-n2ncc(C(=O)Nc3cc(Cl)ccc3C)c2C2CCNCC2)cc1C,16.4µM*,-21.7%,-29.7,-13.4%,23.1µM*,-1.8
O=C(CSc1nnnn1-c1ccc(C(=O)O)cc1)Nc1ccccc1,x,x,x,x,x,9.9
CC1CCc2c(sc3ncnc(N4CCOCC4)c23)C1 (configuration not stated),u,12.9%,4.6,18.7%,u,5.7
c1ccc2c(c1)C1=NCCN1c1ccccc1-2,2.91µM*,x,-105.4*,x,2.31µM*,-0.1
